Screening data (PubChem BioAssay)
Most compounds without a hit are left out; they make up all but 32% or so of the library.
PostGolgi ctrl – inhibits growth of the yeast control strain; efflux-deficient yeast background strain, growth absorbance A615, 16 h; inhibition, % at 10 µM; 5% of 98,000 active; AID 738
CYP2C19 inh – blocks human cytochrome P450 2C19; AID 778; CYP2C19 Supersomes, luciferin-H EGE luminescence, 30 min; inhibition, % at 5 µM; 21% of 96,000 active; P33261;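 active = CYP2C19 inhibition above a set limit at 5 µM in the primary screen, cut at about 50% in these data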
Target sequence (P33261 whole entry, looked up): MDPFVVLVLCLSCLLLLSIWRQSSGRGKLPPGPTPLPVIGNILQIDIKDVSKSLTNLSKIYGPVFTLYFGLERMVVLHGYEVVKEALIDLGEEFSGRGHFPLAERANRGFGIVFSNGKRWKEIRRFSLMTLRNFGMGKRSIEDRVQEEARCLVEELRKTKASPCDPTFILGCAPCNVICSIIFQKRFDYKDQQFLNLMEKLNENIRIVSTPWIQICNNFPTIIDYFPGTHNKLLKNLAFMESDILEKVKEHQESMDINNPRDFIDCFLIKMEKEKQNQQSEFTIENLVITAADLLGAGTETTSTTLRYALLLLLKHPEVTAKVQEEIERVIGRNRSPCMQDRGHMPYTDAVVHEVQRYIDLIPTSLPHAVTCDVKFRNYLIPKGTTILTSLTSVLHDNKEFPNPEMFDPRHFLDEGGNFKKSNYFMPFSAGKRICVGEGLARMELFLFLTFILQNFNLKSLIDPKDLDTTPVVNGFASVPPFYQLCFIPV
CYP2C19 activ – cytochrome P450 2C19 (human) activation. P33261. recombinant CYP2C19, luciferin-H EGE luminescence; active compounds read high; 0 = fully inhibited enzyme, 1 = untreated enzyme. activation factor at 5 µM. 96,000 tested, under 10 active. AID 1025;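 active = activation factor of at least 2 at 5 µM in the primary screen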
CYP2C9 activ – activators of human CYP2C9; activation factor at 5 µM; 1.4% of 96,000 active; recombinant CYP2C9, luciferin-H conversion, luminescence; active compounds read high; factor 1 = untreated enzyme, 0 = blocked; P11712;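 active = activation factor of 2 or more for CYP2C9 at a 5 µM dose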
CYP2C9 inhib – blocks human cytochrome P450 2C9 | P11712 | CYP2C9 Supersomes, luciferin-H conversion, luminescence | inhibition, % at 5 µM | 20% of 96,000 active;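 active = blocking of liver enzyme CYP2C9 beyond about 50% at 5 µM, limit read from the data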
PostGolgi yeast – growth inhibition of a yeast mutant, post-Golgi transport screen | post-Golgi transport phenotypic cell assay | 0.9% of 98,000 active | AID 739 | inhibition, % at 10 µM;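 also: yeast cells grown in 1536-well plates; yeast grown about 18 h at 30C before absorbance read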
Large screens that a line does not name were inactive. Rule as the data show it, unless noted: active = inhibition above about 30%; inactive = the rest.

O=C(OC1CSc2nc3ccccc3n2C1)c1ccco1 (centres undefined)	none
COc1cccc(COc2cc3ccccc3nc2C)c1	CYP2C9 inhib 77.6
CC1CCN(C(=O)C2CCN(S(=O)(=O)c3cnc[nH]3)CC2)CC1	none
CN1CC(=O)N(CC(=O)NCc2ccc3c(c2)OCO3)C1=O	none
COc1ccccc1CCn1cnc2c3cc(C)ccc3n(C)c2c1=O	CYP2C19 inh 93.3, CYP2C9 inhib 70.9
COC(=O)C1CCN(C(=O)C(C)Oc2ccc(Cl)cc2Cl)CC1 (centres undefined)	CYP2C19 inh 89.6
CC(C)NCCCOc1ccc(Cl)cc1Br	none
CCCOc1ccc(-c2nc(C#N)c(N3CCN(CC)CC3)o2)cc1	none
COc1ccc(C(=O)CSc2nnc(-c3cccs3)n2-c2ccccc2)cc1	none
CC(C)c1ccc(C(=O)CSc2n[nH]c(-c3ccncc3)n2)cc1	PostGolgi ctrl 62.5, CYP2C19 inh 92.6, CYP2C9 inhib 94.3, PostGolgi yeast 95.4
CCCOP(=O)(c1ccc(N(C)C)cc1)C(O)c1cccnc1 (centres undefined)	none
COc1ccc(-n2c(=O)c3ccccc3n(CC(=O)NC3CCCCC3)c2=O)cc1	none
Cc1ncc([N+](=O)[O-])n1CCOC(=O)c1ccc(Cl)cc1Cl	CYP2C19 inh 51
O=C(COC(=O)c1ccco1)c1ccc2ccccc2c1	none
CCC(CC)C(=O)NCCc1cc2cc(C)c(C)cc2[nH]c1=O	CYP2C9 inhib 63
CCCCNC(=O)Cn1c(-c2ccc(OC)cc2)noc1=O	CYP2C19 inh 65
COc1ccc(C(=O)N2CCN(c3cccc(Cl)c3)CC2)c(OC)c1	CYP2C19 inh 87, CYP2C9 inhib 69
CC1CC(C)CN(S(=O)(=O)c2ccc(NC(=O)C3COc4ccccc4O3)cc2)C1 (centres undefined)	PostGolgi ctrl 38.0 (no result: CYP2C19 inh, CYP2C19 activ, CYP2C9 activ, CYP2C9 inhib)
O=C(Nc1ccccc1C(=O)O)c1ccc(Br)o1	none
COc1ccc2nc(SCC(=O)Nc3ccccc3C)[nH]c2c1	CYP2C19 inh 68, CYP2C9 inhib 88
NC(=O)c1oc2ccccc2c1NC(=O)c1ccccc1	CYP2C9 activ 3.8
Cc1cc2c(cc(C(=O)OCC(=O)NCc3cccs3)n2C(C)C)o1	PostGolgi ctrl 57, CYP2C19 inh 50, CYP2C9 inhib 65
O=C(COC(=O)c1cccc(Oc2ccccc2)c1)NCc1ccco1	none
Cc1ccccc1NC1=C(C(=O)c2ccccc2)N(C)S(=O)(=O)c2ccccc21	CYP2C19 inh 56.2, CYP2C9 inhib 63.0
COc1ccccc1N1CCN(C(=O)c2c(-c3ccccc3Cl)noc2C)CC1	CYP2C19 inh 94, CYP2C9 inhib 65
COc1ccc(C(=O)COC(=O)CN2CC(=O)Oc3ccccc32)cc1Br	none
O=C(Nc1ccc(N2CCN(C(=O)c3ccccc3)CC2)cc1)c1ccc(Br)o1	none
O=Nc1c2nc3ccccc3n(O)c-2c2ccccc12	none
O=C(COC(=O)c1ccccc1NC(=O)c1ccccc1)c1ccc([N+](=O)[O-])cc1	CYP2C19 inh 63, CYP2C9 inhib 70
Cc1cc(C)c2nc(N3CCCC(C(=O)NCCN4CCOCC4)C3)sc2c1 (centres undefined)	none
OC(COc1ccc(C2C=CCC2)cc1)CN1CCCCC1 (centres undefined)	none
COc1ccccc1NC(=O)Cn1nnc(-c2ccccc2NC(=O)c2cc3ccccc3oc2=O)n1	none
O=C(Nc1ccccn1)c1cccs1	none
O=C(CSc1n[nH]c(-c2ccc(S(=O)(=O)N3CCCCC3)cc2)n1)Nc1nccs1	CYP2C9 inhib 87
COc1ccc(CC(=O)NCc2cccs2)cc1	none
COc1cc(C(C)=O)ccc1OC(=O)C(C)N1C(=O)c2ccccc2C1=O (centres undefined)	CYP2C9 inhib 53.8
COC(=O)C(NC(C)=O)(Nc1ccccn1)C(F)(F)F (centres undefined)	CYP2C9 inhib 50
COc1ccc(N(CC(=O)NCCC2=CCCCC2)S(C)(=O)=O)cc1	CYP2C19 inh 56.9, CYP2C9 inhib 68.9
CC(Oc1ccc(-c2ccccc2)c(F)c1)c1ccn(S(=O)(=O)c2ccc(F)cc2)n1 (centres undefined)	none (no result: CYP2C19 inh, CYP2C19 activ, CYP2C9 activ, CYP2C9 inhib)
COC(=O)c1cccc(NC(=O)CSc2nnc(COc3ccc(C#N)cc3)n2-c2ccccc2)c1	CYP2C9 inhib 69
CCN(CC)S(=O)(=O)c1ccc2c(c1)nc(CCC(=O)Nc1ccccc1Cc1ccccc1)n2CC	CYP2C19 inh 77.1, CYP2C9 inhib 99.9
CS(=O)(=O)c1ccc(Cl)c(NC(=O)C2CC(=O)N(Cc3ccccc3)C2)c1 (centres undefined)	CYP2C9 inhib 68.5
CC1(C)C(c2ccccc2)=[N+]([O-])CN1O	none
CS(=O)(=O)N(CC(=O)O)c1cc(Cl)cc(Cl)c1	none
